Our source for the outcome and AC50 values is PubChem BioAssay (EPA / NIEHS).

Calls of active or inactive are those of the source. Rule for the calls: active = hit-call score of the fitted dose curve at least 0.9, where 1 is the maximum; inactive = score below 0.9.

The nature of experiment [1]: ATG_M_61_CIS: Attagene CIS-FACTORIAL HepG2 Assay for M61 Transcription Factor (Internal Marker) (AID 2282937). The note with it: HepG2 Attagene CIS-FACTORIAL M61 internal marker reporter; actives raise or lower the signal. The essentials: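 Readout is reporter mRNA by RT-PCR, fluorescent primer extension and capillary electrophoresis, with gain or loss fitted relative to DMSO. Transfected HepG2 cells carrying endogenous-TF-driven cis reporters were exposed to chemicals for 24 hours.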

Experiment [2] is described as follows: ATG_EGR_CIS: Attagene CIS-FACTORIAL HepG2 Assay for human Early Growth Response 1 (EGR1) (AID 2282938). The note with it: HepG2 Attagene CIS-FACTORIAL EGR reporter mRNA; actives raise or lower the signal. The method, boiled down: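 After 24 h compound exposure, RNA from reporter-transfected HepG2 cells was reverse-transcribed, PCR-amplified, fluorescently labelled and resolved by capillary electrophoresis. EGR1 reporter transcript changes, up or down, were fitted against DMSO, reflecting endogenous transcription-factor activity.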

Experiment [3] can be described thus: ATG_M_19_CIS: Attagene CIS-FACTORIAL HepG2 Assay for M19 Transcription Factor (Internal Marker) (AID 2282939). Particulars: HepG2 Attagene CIS-FACTORIAL M19 internal marker reporter; actives raise or lower the signal. The method, boiled down:
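Chemical-treated HepG2 (24 h) with MRTU constructs; reporter transcripts detected by fluorescent RT-PCR fragment analysis on capillary electrophoresis. Internal background marker, DMSO as baseline.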

A short description of experiment [4]: ATG_ERE_CIS: Attagene CIS-FACTORIAL HepG2 Assay for Estrogen Response Element (ERE) (AID 2282940). The note with it: HepG2 ERE cis-reporter, Attagene RNA transcript; actives raise or lower the signal. The method, boiled down:
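Human liver cells (HepG2) bearing transiently transfected, promoter-regulated reporter units were exposed 24 h. Reporter mRNA induction was detected by capillary electrophoresis of labelled RT-PCR products and fitted bidirectionally to DMSO.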

Experiment [5] in a line: ATG_Ets_CIS: Attagene CIS-FACTORIAL HepG2 Assay for human Erythroblast Transformation Specific (ETS) (AID 2282941). The note with it: HepG2 ETS cis-reporter transcription, actives raise or lower the signal. The method, boiled down:
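Endogenous transcription factor activity read as reporter mRNA via RT-PCR and capillary electrophoresis, with gain or loss fitted bidirectionally against DMSO. Human HepG2 liver cells, transiently transfected CIS reporter constructs, 24 h exposure.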

The nature of experiment [6]: ATG_FoxO_CIS: Attagene CIS-FACTORIAL HepG2 Assay for human Forkhead box O (FoxO) (AID 2282943). Particulars: HepG2 Attagene cis-reporter, FoxO element, mRNA; actives raise or lower the signal. The method, boiled down:
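HepG2 cells transiently transfected with cis-element-driven reporter units report endogenous FoxO activity. After 24 h chemical exposure, reporter mRNA quantified by RT-PCR, fluorescent labeling, HpaI digestion and capillary electrophoresis; bidirectional fit versus DMSO.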

Experiment [7] can be described thus: ATG_GLI_CIS: Attagene CIS-FACTORIAL HepG2 Assay for human Zinc Finger Protein GLI1 (AID 2282945). The note with it: HepG2, Attagene cis-factorial reporter mRNA, GLI element; actives raise or lower the signal. The method, boiled down:
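Transiently transfected HepG2 cells report endogenous transcription factor activity via cis-element-driven reporter units. After 24 h compound exposure, reporter mRNA was measured by RT-PCR with capillary electrophoresis; bidirectional fitting against DMSO baseline.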

For experiment [8], the target named is Bile acid receptor (Homo sapiens) (UniProt Q96RI1). The experiment in a line: ATG_IR1_CIS: Attagene CIS-FACTORIAL HepG2 Assay for human Nuclear Receptor Subfamily 1 Group H Member 4 (NR1H4), IR1 submotif (AID 2282946). The note with it: IR1 reporter transcription, actives raise or lower the signal. The essentials:
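Fluorescence of capillary-separated, HpaI-digested RT-PCR reporter products gave IR1-element mRNA induction in HepG2 cells 24 h after dosing. Endogenous transcription factors drove the cis-regulated reporters; activity was fitted bidirectionally against DMSO.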

Experiment [9] in a line: ATG_GRE_CIS: Attagene CIS-FACTORIAL HepG2 Assay for human Glucocorticoid Response Elements (GRE) (AID 2282947). Particulars: HepG2 GRE cis-reporter, Attagene multiplex mRNA; actives raise or lower the signal. The method, boiled down:
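Read-out: fluorescent reporter-transcript fragments separated by capillary electrophoresis after RT-PCR. Transiently transfected HepG2 cells carrying cis-element-driven reporter units were dosed for 24 h; gain or loss of signal fitted against DMSO control.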

A short description of experiment [10]: ATG_ISRE_CIS: Attagene CIS-FACTORIAL HepG2 Assay for human Interferon Regulatory Factor 1 (IRF1) binding to an Interferon-Stimulated Response Element (ISRE) (AID 2282948). The note with it: HepG2 ISRE cis-reporter (Attagene), mRNA transcription readout; actives raise or lower the signal. The method, boiled down:
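Endogenous transcription factor activity read as reporter transcript abundance via RT-PCR and capillary electrophoresis. HepG2 cells transiently transfected, 24 h chemical exposure. Gain or loss fitted against DMSO baseline.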

Experiment [11] can be described thus: ATG_M_06_CIS: Attagene CIS-FACTORIAL HepG2 Assay for M06 Transcription Factor (Internal Marker) (AID 2282950). The note with it: HepG2 Attagene CIS-FACTORIAL M06 internal marker reporter; actives raise or lower the signal. The method, boiled down: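 Cells (HepG2, transiently carrying cis-driven reporter units) receive chemical for 24 h before RNA isolation. Reporter cDNA is PCR-amplified, FAM-labelled by primer extension, HpaI-digested and sized on a capillary analyser.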

Experiment [12] has as its target Hypoxia-inducible factor 1-alpha (Homo sapiens) (UniProt Q16665). The experiment in a line: ATG_HIF1a_CIS: Attagene CIS-FACTORIAL HepG2 Assay for human Hypoxia Inducible Factor 1 (HIF1A) (AID 2282951). The note with it: HepG2 Attagene cis-factorial HIF1a reporter transcription; actives raise or lower the signal. The method, boiled down:
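Activity is fitted in both directions relative to DMSO. Reporter transcripts are read by RT-PCR, fluorescent primer extension and capillary electrophoresis after 24 h chemical treatment. The cells are HepG2 carrying transiently transfected cis-element-driven reporter units responding to endogenous factors.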

Experiment [13] has as its target Hepatocyte nuclear factor 6 (Homo sapiens) (UniProt Q9UBC0). The experiment can be described thus: ATG_HNF6_CIS: Attagene CIS-FACTORIAL HepG2 Assay for human Hepatocyte Nuclear Factor 6 (HNF6) (AID 2282952). Particulars: HepG2 Attagene cis-factorial HNF6 reporter transcription; actives raise or lower the signal. The essentials:
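First, HepG2 cells were transfected with the multiplexed cis reporter library and dosed with chemical for 24 h. Next, RNA was reverse-transcribed, PCR-amplified and fluorescently labelled. Finally, HpaI-digested fragments were read by capillary electrophoresis.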

In experiment [14] the target is Heat shock factor protein 1 (Homo sapiens) (UniProt Q00613). The experiment in a line: ATG_HSE_CIS: Attagene CIS-FACTORIAL HepG2 Assay for human Heat Shock Transcription Factor 1 (HSE) (AID 2282953). The note with it: HepG2 HSE cis-reporter, Attagene RNA transcription; actives raise or lower the signal. The essentials:
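Liver-derived HepG2 cells carry transiently introduced multiple reporter units governed by cis promoters. Reporter RNA measured 24 h post-dose through reverse transcription, PCR amplification, fluorescent labelling and capillary electrophoresis, normalised to DMSO.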

The nature of experiment [15]: ATG_MRE_CIS: Attagene CIS-FACTORIAL HepG2 Assay for human Metal Responsive Element (MRE) (AID 2282954). The note with it: HepG2 MRE cis-reporter transcription, Attagene multiplex; actives raise or lower the signal. The method, boiled down:
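RT-PCR/capillary electrophoresis readout of reporter mRNA, 24 h post-dosing, in HepG2 cells transfected with multiplexed cis-regulated reporter constructs. Gain or loss of signal fitted bidirectionally against DMSO baseline.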

The nature of experiment [16]: ATG_PBREM_CIS: Attagene CIS-FACTORIAL HepG2 Assay for human Phenobarbital-responsive Enhancer Module (PBREM) (AID 2282955). The note with it: HepG2 PBREM cis-reporter, Attagene multiplexed transcription; actives raise or lower the signal. The method, boiled down:
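Endogenous transcription factor activity was read from reporter transcripts in transiently transfected human HepG2 liver cells after 24 h dosing. RT-PCR products were fluorescently labelled, HpaI-cut and sized by capillary electrophoresis; activity fitted bidirectionally against DMSO baseline.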

For experiment [17], the target named is Paired box protein Pax-6 (Homo sapiens) (UniProt P26367). The experiment can be described thus: ATG_Pax6_CIS: Attagene CIS-FACTORIAL HepG2 Assay for human Paired Box 6 (PAX6) (AID 2282956). The note with it: HepG2 CIS-FACTORIAL PAX6 reporter transcription, RNA readout; actives raise or lower the signal. The essentials: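 Read-out is reporter transcript level, measured by RT-PCR with fluorescent primer extension and capillary electrophoresis after 24 h dosing of transfected HepG2 cells. Activity in either direction fitted relative to DMSO control.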
Sequence of Paired box protein Pax-6 (Homo sapiens) (P26367 whole entry, looked up): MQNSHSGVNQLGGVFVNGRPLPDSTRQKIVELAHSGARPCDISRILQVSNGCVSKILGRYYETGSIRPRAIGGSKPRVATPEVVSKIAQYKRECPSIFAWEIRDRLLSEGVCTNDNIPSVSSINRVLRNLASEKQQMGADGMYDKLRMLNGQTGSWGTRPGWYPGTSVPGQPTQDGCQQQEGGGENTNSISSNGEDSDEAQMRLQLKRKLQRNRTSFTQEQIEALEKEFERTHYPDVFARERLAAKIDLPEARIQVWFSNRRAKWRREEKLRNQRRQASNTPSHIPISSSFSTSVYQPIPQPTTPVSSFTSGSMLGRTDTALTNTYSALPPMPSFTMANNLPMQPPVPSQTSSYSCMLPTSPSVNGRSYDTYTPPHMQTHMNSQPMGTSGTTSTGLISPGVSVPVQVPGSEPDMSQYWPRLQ

Experiment [18] can be described thus: ATG_M_32_CIS: Attagene CIS-FACTORIAL HepG2 Assay for M32 Transcription Factor (Internal Marker) (AID 2282949).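 Note: background control marker of the multiplexed CIS panel rather than a real target.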 The note with it: HepG2 Attagene cis-factorial M32 reporter, mRNA; actives raise or lower the signal. The method, boiled down: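 Using DMSO as baseline, bidirectional curve fits were applied to reporter mRNA signals. These came from transiently transfected HepG2 cells exposed for 24 h, with RNA analysed by RT-PCR, FAM primer extension, HpaI digestion and CE.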

Experiment [19] deals with Hepatocyte nuclear factor 3-beta (Homo sapiens) (UniProt Q9Y261). The experiment in a line: ATG_FoxA2_CIS: Attagene CIS-FACTORIAL HepG2 Assay for human Forkhead box A2 (FOXA2) (AID 2282942). The note with it: HepG2 cis-reporter transcription factor activity, 24 h; actives raise or lower the signal. The method, boiled down:
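Endogenous transcription factor activity is captured via cis-element-driven reporter transcripts in transfected HepG2. Total RNA taken at 24 h post-dosing; labelled RT-PCR products resolved by capillary electrophoresis. Gain or loss fitted versus DMSO.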

Experiment [20] in a line: ATG_GATA_CIS: Attagene CIS-FACTORIAL HepG2 Assay for human GATA Binding Protein (AID 2282944). Particulars: HepG2 GATA cis-element reporter, Attagene multiplex mRNA; actives raise or lower the signal. The method, boiled down: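 Transfected cis-reporter HepG2 cells were treated with chemicals for 24 hours. Total RNA was then converted to cDNA, amplified with reporter-specific primers and analysed by fluorescent capillary electrophoresis, using DMSO-treated wells as baseline.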

Sequence of Hypoxia-inducible factor 1-alpha (Homo sapiens) (Q16665 whole entry, looked up): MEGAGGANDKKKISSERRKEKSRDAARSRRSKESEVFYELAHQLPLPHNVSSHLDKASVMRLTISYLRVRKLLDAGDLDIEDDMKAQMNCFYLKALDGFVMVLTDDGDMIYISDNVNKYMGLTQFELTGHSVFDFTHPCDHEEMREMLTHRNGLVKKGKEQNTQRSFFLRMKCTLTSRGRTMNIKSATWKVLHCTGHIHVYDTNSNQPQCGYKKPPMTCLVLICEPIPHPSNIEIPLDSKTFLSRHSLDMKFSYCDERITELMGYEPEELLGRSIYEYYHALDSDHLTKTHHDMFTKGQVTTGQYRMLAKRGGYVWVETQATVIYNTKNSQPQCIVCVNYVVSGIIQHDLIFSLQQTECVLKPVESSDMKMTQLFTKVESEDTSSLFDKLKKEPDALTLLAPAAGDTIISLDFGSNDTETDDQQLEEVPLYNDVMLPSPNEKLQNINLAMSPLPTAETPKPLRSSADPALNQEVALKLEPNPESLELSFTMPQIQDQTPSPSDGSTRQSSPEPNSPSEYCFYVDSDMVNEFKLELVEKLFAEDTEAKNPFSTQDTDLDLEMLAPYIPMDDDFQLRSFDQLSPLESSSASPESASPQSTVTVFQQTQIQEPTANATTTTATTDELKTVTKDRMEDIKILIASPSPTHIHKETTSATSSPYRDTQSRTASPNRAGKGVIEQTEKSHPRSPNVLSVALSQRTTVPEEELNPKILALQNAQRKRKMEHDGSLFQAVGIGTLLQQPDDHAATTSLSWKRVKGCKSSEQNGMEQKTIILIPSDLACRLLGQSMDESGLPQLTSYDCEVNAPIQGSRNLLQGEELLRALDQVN
Sequence of Hepatocyte nuclear factor 6 (Homo sapiens) (Q9UBC0 whole entry, looked up, the tested form may be a part): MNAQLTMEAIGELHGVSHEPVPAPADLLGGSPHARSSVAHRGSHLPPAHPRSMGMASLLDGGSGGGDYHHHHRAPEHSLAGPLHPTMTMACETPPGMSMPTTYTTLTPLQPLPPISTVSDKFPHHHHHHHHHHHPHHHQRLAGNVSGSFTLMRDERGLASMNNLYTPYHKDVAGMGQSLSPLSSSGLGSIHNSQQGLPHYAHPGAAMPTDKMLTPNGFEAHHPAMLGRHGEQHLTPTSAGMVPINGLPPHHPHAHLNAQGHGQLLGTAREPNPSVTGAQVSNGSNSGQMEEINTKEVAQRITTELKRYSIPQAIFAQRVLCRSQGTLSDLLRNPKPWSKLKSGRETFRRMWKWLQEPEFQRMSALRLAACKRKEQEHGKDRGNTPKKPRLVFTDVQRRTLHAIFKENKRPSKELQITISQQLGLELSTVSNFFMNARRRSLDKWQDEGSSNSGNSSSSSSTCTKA
Sequence of Bile acid receptor (Homo sapiens) (Q96RI1 whole entry, looked up): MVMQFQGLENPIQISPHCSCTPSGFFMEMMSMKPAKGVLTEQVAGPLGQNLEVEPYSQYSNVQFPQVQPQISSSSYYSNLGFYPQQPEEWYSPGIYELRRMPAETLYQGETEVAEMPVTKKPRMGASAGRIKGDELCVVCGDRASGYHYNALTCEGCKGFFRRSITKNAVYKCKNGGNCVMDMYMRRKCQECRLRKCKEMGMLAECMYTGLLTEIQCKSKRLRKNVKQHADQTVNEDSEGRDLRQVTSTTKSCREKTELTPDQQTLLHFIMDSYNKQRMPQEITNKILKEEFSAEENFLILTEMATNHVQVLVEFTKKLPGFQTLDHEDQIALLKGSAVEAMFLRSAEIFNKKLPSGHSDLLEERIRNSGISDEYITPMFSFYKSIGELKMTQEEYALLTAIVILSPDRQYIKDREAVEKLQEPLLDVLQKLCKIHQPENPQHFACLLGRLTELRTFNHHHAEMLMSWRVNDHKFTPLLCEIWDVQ
Sequence of Hepatocyte nuclear factor 3-beta (Homo sapiens) (Q9Y261 whole entry, looked up): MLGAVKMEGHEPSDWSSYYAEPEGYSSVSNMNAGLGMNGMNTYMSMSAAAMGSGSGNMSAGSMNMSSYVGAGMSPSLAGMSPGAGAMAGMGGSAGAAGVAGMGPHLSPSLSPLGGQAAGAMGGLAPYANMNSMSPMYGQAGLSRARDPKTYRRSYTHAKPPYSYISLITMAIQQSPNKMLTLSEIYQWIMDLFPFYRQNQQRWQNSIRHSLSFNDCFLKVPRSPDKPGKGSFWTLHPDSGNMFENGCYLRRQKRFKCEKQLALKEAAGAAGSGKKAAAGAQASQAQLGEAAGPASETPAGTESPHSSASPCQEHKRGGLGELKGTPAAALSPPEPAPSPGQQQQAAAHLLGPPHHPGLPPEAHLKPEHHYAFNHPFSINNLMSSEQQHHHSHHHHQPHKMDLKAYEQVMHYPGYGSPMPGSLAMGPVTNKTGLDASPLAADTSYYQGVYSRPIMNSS
Sequence of Heat shock factor protein 1 (Homo sapiens) (Q00613 whole entry, looked up): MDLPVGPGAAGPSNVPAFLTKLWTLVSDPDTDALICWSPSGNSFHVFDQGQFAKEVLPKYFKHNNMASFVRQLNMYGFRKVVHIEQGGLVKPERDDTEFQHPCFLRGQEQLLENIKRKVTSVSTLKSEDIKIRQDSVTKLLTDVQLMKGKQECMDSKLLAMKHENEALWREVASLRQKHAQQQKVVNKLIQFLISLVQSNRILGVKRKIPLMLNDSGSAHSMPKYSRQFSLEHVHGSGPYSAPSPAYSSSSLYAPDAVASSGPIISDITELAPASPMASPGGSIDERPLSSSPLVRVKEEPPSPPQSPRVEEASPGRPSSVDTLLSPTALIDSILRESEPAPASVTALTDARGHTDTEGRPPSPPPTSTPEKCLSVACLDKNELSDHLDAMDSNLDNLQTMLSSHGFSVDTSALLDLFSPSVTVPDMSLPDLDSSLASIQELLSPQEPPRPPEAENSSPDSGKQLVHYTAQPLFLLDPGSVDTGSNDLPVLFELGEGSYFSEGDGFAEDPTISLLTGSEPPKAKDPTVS

`C=CCOC(F)(C(F)(F)F)C(F)(F)F`: the outcome in experiment [1], in experiment [2], in experiment [3], in [4], in experiment [5] and in experiment [6] was inactive. Moreover, the molecule was classed as inactive in experiment [7], in experiment [8], in [9], in experiment [10], in [11] and in experiment [12]. Moreover, the molecule was classed as inactive in [13], in experiment [14], in experiment [15], in experiment [16] and in experiment [17].
For `CC(c1ccc(O)cc1)c1ccc(O)cc1`, the outcome in experiment [1], in experiment [2], in [3], in experiment [6], in [7] and in [9] was inactive. In addition, the molecule was called inactive in experiment [10], in experiment [18], in experiment [11], in experiment [12], in [13] and in experiment [16]. In [17], the outcome was inactive. Besides, the half-maximal activity concentration (AC50) (usually the midpoint of the concentration-response curve, whichever way the signal moves) in experiment [4] is 0.701 µM (active); in [5], 137 µM (active); in [14], 168 µM (active); in experiment [15] it was 100 µM (active).
For `CC(c1ccccc1)(c1ccc(O)cc1)c1ccc(O)cc1`, the molecule was classed as inactive in experiment [1], in experiment [3], in experiment [19], in experiment [6], in [20] and in experiment [7]. Besides, the result in [9], in experiment [18], in [11], in [12] and in [13] was inactive. The AC50 was 12.3 µM (active) in experiment [2]; 0.181 µM (active) in experiment [4]; 15.6 µM (active) in experiment [8]; 19.3 µM (active) in [10]; 16.3 µM (active) in experiment [15]; 17.8 µM (active) in experiment [17].
In the case of `O=S(=O)(c1ccc(Cl)cc1)c1cc(Cl)c(Cl)cc1Cl`, the outcome in experiment [1], in [2], in experiment [3], in experiment [4], in [19] and in experiment [6] was inactive. Moreover, the call in experiment [20], in experiment [7], in experiment [9], in [10], in experiment [11] and in experiment [12] was inactive. The molecule was called inactive in experiment [13], in [15], in [16] and in [17]. In addition, the half-maximal activity concentration (AC50) in experiment [8] is 19.3 µM (active).
